About 8,800 targets were measured; listed, in parts, are those with a hit and a random draw of the rest. About 0.5% of all pairs of compound and target were hits. Values without a mark were called inactive.
What was measured:
Assay in all cases: log2 fold change, soluble protein after heating vs DMSO (PISA); higher = thermal stabilisation; K562 lysate, 10 uM; active = over 0.2 and 3.5 SD of the protein, either way, in both replicates (recomputed)
ibrutinib = compound: C=CC(=O)N1CCC[C@@H](n2nc(-c3ccc(Oc4ccccc4)cc3)c3c(N)ncnc32)C1 [ibrutinib]
Summary of the method: (§1)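 A 30 min treatment with 10 μM compound was applied to crude K562 extract at 1 mg/mL protein in PBS pH 7.4 with 1 mM MgCl2. Heating for 3 min spanned 48°C-58°C, after which aliquots were pooled, adjusted to 0.5% NP-40 at 4°C and spun at 21,000xg for 90 min. TMTpro 16plex LC-MS/MS of the supernatant, with channel sums equalised, gave values recorded as log-two fold change in thermal stability against solvent controls, from duplicates.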

[1] = compound: CC1=C(C2=C(C=C1)C(=O)C3=CC=CC=C3N2CCCN)C
Summary of the method: as §1

[2] = compound: CC(=O)c1cnc2ccc(-c3cc(Cl)c(O)c(Cl)c3)nc2c1N[C@H]1CC[C@H](CN(C)C)CC1
Summary of the method: as §1

ralimetinib = compound: CC(C)(C)Cn1c(N)nc2ccc(-c3[nH]c(C(C)(C)C)nc3-c3ccc(F)cc3)nc21 [ralimetinib]
Summary of the method: as §1

[3] = compound: CC(C)(O)CC(=O)NCCn1ccc2ncnc(Nc3ccc(Oc4cccc(C(F)(F)F)c4)c(Cl)c3)c21
Summary of the method: as §1

[4] = compound: CC(C)C1=C2N=C(C=C(N2N=C1)NCC3=CC=CC=C3)NCCCCCCN
Summary of the method: as §1

[5] = compound: CC1=C(C(CC(=O)N1)C2=CC=C(C=C2)C(F)(F)F)C(=O)NC3=C(C=C4C(=C3)C=NN4)F
Summary of the method: as §1

[6] = compound: CC1=C(C=C(C=C1)NC(=O)C2=CC(=CC=C2)C(C)(C)C#N)NC3=CC4=C(C=C3)N=CN(C4=O)C
Summary of the method: as §1

[7] = compound: CC1=C(C=C(C=C1)NC(=O)C2=CC(=CC=C2)N(C)C)NC(=O)C3=CC=C(C=C3)O
Summary of the method: as §1

[8] = compound: CC1=CC=C(C=C1)SC2=C3C=C(SC3=CN=C2)C(=O)N
Summary of the method: as §1

Chain of UniProt Q7L7V1 (Q7L7V1 whole entry, looked up): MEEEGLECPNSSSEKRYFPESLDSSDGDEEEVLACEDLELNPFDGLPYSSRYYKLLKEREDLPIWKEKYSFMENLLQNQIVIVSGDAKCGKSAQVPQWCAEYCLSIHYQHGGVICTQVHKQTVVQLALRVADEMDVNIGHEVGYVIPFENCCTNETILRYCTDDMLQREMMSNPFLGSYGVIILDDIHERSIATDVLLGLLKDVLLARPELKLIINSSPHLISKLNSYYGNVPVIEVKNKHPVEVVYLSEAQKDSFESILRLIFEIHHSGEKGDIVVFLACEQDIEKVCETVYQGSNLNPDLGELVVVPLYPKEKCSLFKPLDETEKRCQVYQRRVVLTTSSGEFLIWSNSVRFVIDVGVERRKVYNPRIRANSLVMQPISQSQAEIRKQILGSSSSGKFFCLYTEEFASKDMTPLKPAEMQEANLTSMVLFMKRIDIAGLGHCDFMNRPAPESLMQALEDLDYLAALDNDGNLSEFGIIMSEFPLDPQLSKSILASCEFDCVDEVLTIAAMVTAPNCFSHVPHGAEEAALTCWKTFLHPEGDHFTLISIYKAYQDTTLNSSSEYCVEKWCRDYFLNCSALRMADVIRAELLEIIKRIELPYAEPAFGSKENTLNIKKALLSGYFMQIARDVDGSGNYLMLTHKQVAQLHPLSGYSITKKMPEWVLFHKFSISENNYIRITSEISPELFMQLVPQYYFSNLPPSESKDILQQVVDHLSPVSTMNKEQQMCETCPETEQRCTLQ
Chain of UniProt Q9Y6M4 (Q9Y6M4 whole entry, looked up): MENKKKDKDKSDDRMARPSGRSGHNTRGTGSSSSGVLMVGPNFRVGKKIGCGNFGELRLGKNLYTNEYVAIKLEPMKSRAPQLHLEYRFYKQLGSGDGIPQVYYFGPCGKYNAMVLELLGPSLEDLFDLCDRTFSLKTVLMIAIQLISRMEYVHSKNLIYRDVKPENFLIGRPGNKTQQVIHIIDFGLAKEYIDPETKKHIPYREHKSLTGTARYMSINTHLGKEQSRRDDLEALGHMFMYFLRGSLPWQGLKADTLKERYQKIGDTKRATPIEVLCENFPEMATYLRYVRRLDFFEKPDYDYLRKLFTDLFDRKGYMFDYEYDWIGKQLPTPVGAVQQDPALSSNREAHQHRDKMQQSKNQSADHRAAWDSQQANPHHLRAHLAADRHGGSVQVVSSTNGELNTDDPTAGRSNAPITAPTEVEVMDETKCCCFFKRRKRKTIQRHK
Chain of UniProt P50570 (P50570 whole entry, looked up): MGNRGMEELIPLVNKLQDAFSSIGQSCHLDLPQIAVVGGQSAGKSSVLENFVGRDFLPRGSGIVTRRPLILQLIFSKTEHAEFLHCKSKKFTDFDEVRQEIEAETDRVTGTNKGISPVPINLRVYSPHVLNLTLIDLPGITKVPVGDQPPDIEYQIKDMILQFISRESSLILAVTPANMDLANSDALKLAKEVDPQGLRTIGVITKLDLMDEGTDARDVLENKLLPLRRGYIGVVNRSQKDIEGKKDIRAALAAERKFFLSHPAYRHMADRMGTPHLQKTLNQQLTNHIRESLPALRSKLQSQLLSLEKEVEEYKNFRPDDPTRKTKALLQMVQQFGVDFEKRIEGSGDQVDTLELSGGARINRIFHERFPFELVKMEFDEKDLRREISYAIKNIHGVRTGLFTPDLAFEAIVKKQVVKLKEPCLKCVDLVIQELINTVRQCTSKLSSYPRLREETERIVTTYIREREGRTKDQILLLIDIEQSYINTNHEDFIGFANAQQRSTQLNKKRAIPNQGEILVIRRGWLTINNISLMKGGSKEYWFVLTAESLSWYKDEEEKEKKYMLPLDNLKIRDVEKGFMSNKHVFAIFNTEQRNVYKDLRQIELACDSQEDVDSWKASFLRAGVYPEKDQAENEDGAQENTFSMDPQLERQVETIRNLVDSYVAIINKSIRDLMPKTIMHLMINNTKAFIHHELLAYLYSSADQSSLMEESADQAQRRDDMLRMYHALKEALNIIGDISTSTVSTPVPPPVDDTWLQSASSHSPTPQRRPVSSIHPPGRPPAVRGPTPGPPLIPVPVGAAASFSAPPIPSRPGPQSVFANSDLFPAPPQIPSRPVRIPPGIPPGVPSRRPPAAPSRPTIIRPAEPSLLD
Chain of UniProt P51530 (P51530 whole entry, looked up): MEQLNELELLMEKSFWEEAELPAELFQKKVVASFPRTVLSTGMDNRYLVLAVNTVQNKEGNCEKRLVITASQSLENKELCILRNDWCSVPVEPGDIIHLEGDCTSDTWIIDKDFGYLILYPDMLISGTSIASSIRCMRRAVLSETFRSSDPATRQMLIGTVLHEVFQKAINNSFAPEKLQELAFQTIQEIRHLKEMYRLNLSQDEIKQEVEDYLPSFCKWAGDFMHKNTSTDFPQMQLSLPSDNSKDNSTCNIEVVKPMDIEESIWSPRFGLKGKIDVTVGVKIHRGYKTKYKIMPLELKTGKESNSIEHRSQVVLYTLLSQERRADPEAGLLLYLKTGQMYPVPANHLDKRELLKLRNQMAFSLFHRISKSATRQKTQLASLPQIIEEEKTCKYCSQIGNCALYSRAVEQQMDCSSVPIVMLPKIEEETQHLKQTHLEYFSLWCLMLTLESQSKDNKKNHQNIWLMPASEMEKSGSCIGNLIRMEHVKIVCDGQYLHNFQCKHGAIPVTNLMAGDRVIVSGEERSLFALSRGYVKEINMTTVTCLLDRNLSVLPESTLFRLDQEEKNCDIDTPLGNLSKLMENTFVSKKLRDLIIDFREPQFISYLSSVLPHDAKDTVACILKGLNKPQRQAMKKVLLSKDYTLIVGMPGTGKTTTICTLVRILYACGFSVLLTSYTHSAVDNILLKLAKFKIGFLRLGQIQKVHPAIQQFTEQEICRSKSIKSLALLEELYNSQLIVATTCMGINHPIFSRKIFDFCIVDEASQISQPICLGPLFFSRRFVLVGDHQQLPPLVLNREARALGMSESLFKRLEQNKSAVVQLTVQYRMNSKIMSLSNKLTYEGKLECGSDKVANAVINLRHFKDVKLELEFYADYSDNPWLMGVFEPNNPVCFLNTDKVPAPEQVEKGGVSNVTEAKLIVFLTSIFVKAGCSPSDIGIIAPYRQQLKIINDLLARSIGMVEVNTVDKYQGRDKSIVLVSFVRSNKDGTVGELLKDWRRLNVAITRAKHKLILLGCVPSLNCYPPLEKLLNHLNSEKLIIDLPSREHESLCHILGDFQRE
Chain of UniProt Q96EP1 (Q96EP1 whole entry, looked up): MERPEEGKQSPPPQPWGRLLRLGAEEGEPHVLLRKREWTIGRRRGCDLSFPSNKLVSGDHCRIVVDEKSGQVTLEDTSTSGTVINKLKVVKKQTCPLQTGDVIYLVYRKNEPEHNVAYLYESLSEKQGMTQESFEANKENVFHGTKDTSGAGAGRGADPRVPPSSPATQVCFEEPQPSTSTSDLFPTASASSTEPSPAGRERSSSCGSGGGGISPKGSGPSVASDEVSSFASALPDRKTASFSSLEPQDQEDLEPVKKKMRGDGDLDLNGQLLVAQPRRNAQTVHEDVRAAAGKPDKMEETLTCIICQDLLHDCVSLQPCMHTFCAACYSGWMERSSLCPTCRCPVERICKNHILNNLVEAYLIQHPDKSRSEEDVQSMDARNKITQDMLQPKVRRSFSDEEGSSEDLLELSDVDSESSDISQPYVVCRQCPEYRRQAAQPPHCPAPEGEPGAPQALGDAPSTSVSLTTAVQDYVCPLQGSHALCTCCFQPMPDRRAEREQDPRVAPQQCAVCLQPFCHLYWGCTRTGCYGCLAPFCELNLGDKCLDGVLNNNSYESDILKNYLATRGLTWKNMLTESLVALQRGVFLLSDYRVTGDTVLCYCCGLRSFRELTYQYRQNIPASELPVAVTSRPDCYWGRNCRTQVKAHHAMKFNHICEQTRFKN
Chain of UniProt O75122 (O75122 whole entry, looked up): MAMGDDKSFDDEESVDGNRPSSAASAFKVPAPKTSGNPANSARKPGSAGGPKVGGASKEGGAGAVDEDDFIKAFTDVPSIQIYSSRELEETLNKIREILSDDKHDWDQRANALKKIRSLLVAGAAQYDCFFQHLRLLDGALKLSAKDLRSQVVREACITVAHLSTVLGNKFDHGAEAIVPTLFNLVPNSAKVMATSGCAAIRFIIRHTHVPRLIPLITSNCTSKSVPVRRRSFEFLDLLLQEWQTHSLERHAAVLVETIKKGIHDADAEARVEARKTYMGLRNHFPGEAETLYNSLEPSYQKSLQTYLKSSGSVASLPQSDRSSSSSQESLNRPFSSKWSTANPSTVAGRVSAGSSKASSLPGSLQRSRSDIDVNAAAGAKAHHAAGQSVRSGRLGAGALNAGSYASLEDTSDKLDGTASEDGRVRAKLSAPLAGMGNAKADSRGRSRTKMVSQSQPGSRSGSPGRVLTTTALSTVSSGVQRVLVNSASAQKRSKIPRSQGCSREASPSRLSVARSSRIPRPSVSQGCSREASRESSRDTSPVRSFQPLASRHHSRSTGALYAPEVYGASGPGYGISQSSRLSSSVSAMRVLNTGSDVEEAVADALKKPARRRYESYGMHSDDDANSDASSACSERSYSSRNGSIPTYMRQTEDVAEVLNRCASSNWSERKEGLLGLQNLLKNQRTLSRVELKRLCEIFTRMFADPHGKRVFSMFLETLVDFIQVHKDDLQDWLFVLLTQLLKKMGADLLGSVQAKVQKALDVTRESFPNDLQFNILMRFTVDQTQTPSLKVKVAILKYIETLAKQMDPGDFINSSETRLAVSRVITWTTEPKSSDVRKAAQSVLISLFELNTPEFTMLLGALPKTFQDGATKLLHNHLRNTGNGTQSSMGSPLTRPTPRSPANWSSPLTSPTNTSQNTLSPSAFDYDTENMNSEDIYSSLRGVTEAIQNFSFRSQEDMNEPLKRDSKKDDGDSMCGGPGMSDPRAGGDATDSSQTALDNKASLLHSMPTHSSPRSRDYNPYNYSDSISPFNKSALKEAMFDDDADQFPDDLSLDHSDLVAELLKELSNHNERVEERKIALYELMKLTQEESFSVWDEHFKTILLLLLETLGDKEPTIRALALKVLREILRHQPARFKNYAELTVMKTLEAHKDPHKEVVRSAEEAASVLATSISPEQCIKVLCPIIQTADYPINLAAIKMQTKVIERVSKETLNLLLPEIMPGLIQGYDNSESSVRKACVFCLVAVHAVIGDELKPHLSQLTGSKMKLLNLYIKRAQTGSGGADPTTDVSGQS

Row | Target | log2 fold change (ibrutinib) | log2 fold change [1] | log2 fold change [2] | log2 fold change (ralimetinib) | log2 fold change [3] | log2 fold change [4] | log2 fold change [5] | log2 fold change [6] | log2 fold change [7] | log2 fold change [8]
1 | DLGAP5 isoform 3 (UniProt Q15398) | -0.076 | 0.233 | – | – | – | – | – | – | – | –
2 | CSTF2 (UniProt P33240) | 0.244 (active) | -0.02 | -0.001 | 0.025 | -0.033 | -0.022 | -0.033 | -0.011 | 0.052 | 0.011
3 | DCTN1 (UniProt Q14203) | -0.005 | 0.011 | 0.01 | 0.013 | -0.02 | -0.006 | 0.001 | -0.013 | 0.009 | 0.011
4 | CSNK1G3 (UniProt Q9Y6M4) | -0.025 | 0.024 | 0.529 (active) | 0.003 | -0.048 | -0.038 | -0.007 | 0.031 | -0.066 | 0.132
5 | DPY19L3 (UniProt Q6ZPD9) | -0.111 | – | 0.012 | – | – | -0.224 | – | 0.047 | – | -0.017
6 | CSDE1 isoform 3 (UniProt O75534) | 0.051 | – | -0.331 | 0.047 | 0.019 | – | -0.112 | -0.009 | -0.137 | 0.031
7 | CNOT4 isoform 9 (UniProt O95628) | 0.052 | 0.032 | -0.019 | 0.043 | -0.084 | -0.003 | – | -0.138 | -0.02 | 0.013
8 | CORO1A (UniProt P31146) | 0.028 | -0.107 | -0.031 | -0.015 | -0.021 | 0.055 | 0.018 | 0.025 | -0.036 | 0.012
9 | CLUH (UniProt O75153) | – | 0 | 0.093 | 0.008 | -0.004 | -0.044 | -0.01 | -0.001 | 0.006 | 0.008
10 | CRLS1 (UniProt Q9UJA2) | -0.023 | – | -0.008 | 0.079 | -0.027 | -0.102 | -0.049 | 0.066 | 0.058 | 0.048
11 | DNAH5 (UniProt Q8TE73) | -0.064 | 0.014 | -0.009 | -0.045 | -0.138 | 0.076 | 0.062 | – | 0.019 | 0.086
12 | DIAPH1 (UniProt H9KV28) | -0.063 | – | 0.024 | -0.022 | -0.106 | -0.083 | 0.032 | 0.004 | 0.009 | -0.03
13 | CUL1 (UniProt Q13616) | 0.02 | 0.016 | 0.005 | -0.004 | -0.016 | -0.018 | -0.014 | 0.02 | -0.001 | -0.01
14 | CLIP1 isoform 1 (UniProt P30622) | – | -0.016 | -0.005 | 0.004 | 0 | -0.008 | -0.01 | 0.006 | 0.003 | -0.004
15 | CHML (UniProt P26374) | -0.029 | 0 | -0.017 | -0.008 | -0.004 | -0.009 | -0.012 | -0.003 | -0.017 | -0.006
16 | CNTN4 (UniProt Q8IWV2) | -0.043 | – | -0.154 | -0.286 | -0.341 | 0.094 | -0.077 | 0.312 | -0.039 | -0.141
17 | CYP4V2 (UniProt Q6ZWL3) | 0.157 | -0.022 | 0.129 | 0.058 | -0.095 | -0.004 | – | 0.02 | 0.015 | 0.015
18 | DHRS1 (UniProt Q96LJ7) | -0.057 | -0.104 | -0.037 | 0.01 | 0.089 | 0.058 | 0.024 | 0.001 | -0.035 | -0.001
19 | CSNK2A1, A0A2R8Y4D6 | – | – | 0.172 | – | – | – | – | – | – | -0.292
20 | CSNK1G3 isoform 4 (UniProt Q9Y6M4) | – | – | 0.235 | – | – | – | – | – | – | -0.142
21 | CLIP1 isoform 2 (UniProt P30622) | – | -0.025 | 0.05 | -0.002 | -0.04 | -0.054 | 0.017 | 0.053 | 0.021 | -0.088
22 | DNA2 (UniProt P51530) | – | 0.002 | – | 0.016 | 0.029 | -0.06 | -0.007 | -0.02 | 0.001 | –
23 | CLIC2 (UniProt O15247) | – | 0.018 | -0.014 | 0.004 | 0.004 | 0.04 | -0.01 | 0.005 | 0.006 | 0.001
24 | CNOT2 (UniProt F8VRS8) | – | – | – | – | – | -0.001 | – | – | – | –
25 | COL12A1 (UniProt Q99715) | – | -0.224 | 0.72 | – | – | 0.024 | – | 1.57 (active) | – | 0.005
26 | CUX1 isoform 2 (UniProt Q13948) | – | -0.027 | 0.07 | -0.069 | 0.052 | -0.16 | – | 0.385 | 0.043 | -0.086
27 | CLASP2 isoform 3 (UniProt O75122) | – | -0.008 | 0.004 | 0.019 | -0.014 | 0.025 | 0.019 | 0.023 | 0.042 | 0.004

Row | Target | log2 fold change (ibrutinib) | log2 fold change [1] | log2 fold change [2] | log2 fold change (ralimetinib) | log2 fold change [3] | log2 fold change [4] | log2 fold change [5] | log2 fold change [6] | log2 fold change [7] | log2 fold change [8]
28 | CLCN3 isoform 2 (UniProt P51790) | – | -0.066 | 0.029 | 0.02 | -0.032 | -0.035 | -0.017 | 0.029 | 0.048 | -0.013
29 | DALRD3 (UniProt Q5D0E6) | – | – | 0.028 | – | – | -0.024 | – | – | – | 0.037
30 | DHX32 (UniProt Q7L7V1) | – | – | – | 0.096 | -0.144 | -0.387 (active) | 0.016 | -0.023 | 0.017 | –
31 | CHFR (UniProt Q96EP1) | – | -0.06 | 0.158 | 0.007 | -0.049 | -0.047 | 0.003 | -0.021 | 0.031 | 0.102
32 | CSNK1A1 isoform 3 (UniProt P48729) | – | -0.061 | – | 0.13 | 0.253 | – | – | – | 0.143 | –
33 | DAZAP1 (UniProt K7EQ02) | – | – | – | – | – | – | 0.033 | – | – | –
34 | DDAH1 (UniProt O94760) | – | -0.441 (active) | -0.016 | -0.037 | -0.045 | -0.001 | – | 0.137 | -0.005 | -0.04
35 | COPS9 (UniProt Q8WXC6) | – | – | -0.059 | 0.146 | -0.213 | 0.173 | – | – | 0.172 | -0.184
36 | CLPTM1L (UniProt Q96KA5) | – | 0.081 | -0.011 | 0.041 | -0.041 | 0.048 | 0.058 | -0.024 | 0.039 | -0.005
37 | DNM2 isoform 4 (UniProt P50570) | – | 0.075 | -0.018 | 0.011 | -0.027 | -0.143 | -0.07 | -0.08 | 0.047 | 0.058
38 | DCTN1 isoform 4 (UniProt Q14203) | – | -0.11 | 0.089 | 0.114 | -0.076 | 0.1 | -0.074 | 0.044 | 0.036 | -0.029
39 | CLIP1, A0A3B3ITA2 | – | – | – | 0.156 | -0.173 | – | – | 0.019 | -0.215 | –
40 | CNNM2 (UniProt Q9H8M5) | – | -0.031 | 0.004 | 0.31 | 0.348 (active) | 0.048 | – | -0.054 | -0.157 | -0.015
41 | CLUH, A0A494C0R8 | – | 0 | 0.138 | 0.053 | -0.043 | 0.002 | -0.128 | 0.016 | -0.035 | 0.029
42 | CLASP1 (UniProt Q7Z460) | – | 0.004 | 0.013 | 0.02 | 0.024 | 0.01 | 0.018 | 0.02 | 0.036 | 0.001
43 | DNAJC24 (UniProt Q6P3W2) | – | 0.064 | -0.12 | -0.052 | 0.113 | -0.067 | -0.048 | 0.031 | 0.047 | 0.064
44 | CYP2S1 isoform 2 (UniProt Q96SQ9) | – | -0.084 | 0.146 | 0.048 | 0 | 0.061 | – | -0.028 | 0.07 | -0.229
45 | CLCN3 (UniProt P51790) | – | 0.024 | 0.038 | 0.038 | 0.05 | -0.089 | -0.03 | -0.155 | -0.017 | 0.079
46 | CNK3/IPCEF1 isoform 2 (UniProt G9CGD6) | – | 0.075 | – | 0.215 | -0.138 | -0.096 | – | – | 0 | –
47 | CORO7 (UniProt P57737) | – | 0.067 | – | -0.039 | 0.06 | -0.076 | -0.202 | -0.229 | 0.134 | –
48 | DAPK1 isoform 3 (UniProt P53355) | – | 0.017 | 0.35 | 0.041 | 0 | -0.077 | 0.138 | -0.151 | -0.026 | -0.094
49 | CPLX1 (UniProt O14810) | – | 0.874 (active) | -0.071 | 0.079 | -0.139 | – | – | – | 0.037 | 0.119
50 | CLP1 (UniProt Q92989) | – | 0.001 | 0.062 | 0.006 | 0.003 | 0.012 | 0.023 | -0.02 | -0.037 | 0.01
51 | CLASP2 (UniProt O75122) | – | – | -0.048 | 0.075 | 0.069 | – | 0.044 | -0.098 | 0.001 | -0.028
52 | COX7B (UniProt P24311) | – | -0.144 | -0.016 | 0.014 | -0.09 | 0.008 | -0.046 | 0.018 | 0.039 | 0.02
53 | CLASP1 isoform 4 (UniProt Q7Z460) | – | – | – | – | – | -0.124 | -0.226 | – | – | –

From the supplement of paper PMC10849652
